Measured values: PubChem BioAssay (NCI)
About 79,000 compounds went through this panel and 15% of them were active in at least one assay; those are over-represented in the sample as a whole. The source made the active and inactive calls. Rule as the data show it: active = growth inhibition above about 70%; inactive = the rest.

Legend:
[1] = NCI Yeast Anticancer Drug Screen. Data for the rad52 strain (AID 147);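 also: 0% = growth of vehicle-treated control cultures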; details: S. cerevisiae rad52 mutant growth inhibition, hits give high values
In short: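 Read-out: growth inhibition versus vehicle-treated controls. Cells were a DNA repair-deficient yeast strain treated with compounds.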

[2] = NCI Yeast Anticancer Drug Screen. Data for the wt1 strain (AID 149);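 also: 0% = growth of vehicle-treated wt1 cultures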; details: S. cerevisiae wt1 strain (SPY 50644) growth inhibition, hits give high values
In short: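 Readout: yeast growth inhibition, normalised to vehicle controls, in the wt1 strain exposed to test compounds.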

[3] = NCI Yeast Anticancer Drug Screen. Data for the rad50EPP+ strain (AID 151);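 also: 0% = growth of vehicle-treated control cultures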; details: S. cerevisiae rad50 mutant strain, hits give high values
In short: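 Growth inhibition read against vehicle controls in rad50EPP+ yeast, a strain altered in DNA damage repair, after compound exposure.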

[4] = NCI Yeast Anticancer Drug Screen. Data for the rad50 strain (AID 155);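 also: 0% = growth of vehicle-only cultures of the same strain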; details: S. cerevisiae rad50 strain growth inhibition, hits give high values
In short: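 Compounds were tested on a yeast strain with an engineered DNA damage repair alteration; the reported value is growth inhibition normalised to vehicle treatment.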

[5] = NCI Yeast Anticancer Drug Screen. Data for the mec2-1 strain (AID 157); details: S. cerevisiae mec2-1 strain, hits give high values
In short: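 Yeast mec2-1 mutant treated with compound. Readout: growth inhibition vs vehicle controls.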

[6] = NCI Yeast Anticancer Drug Screen. Data for the rad14 strain (AID 159);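 also: 0% = growth of vehicle-treated control cultures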; details: S. cerevisiae rad14 strain growth inhibition, hits give high values
In short: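 Compound-treated yeast with a defined DNA-repair lesion; growth inhibition normalised to vehicle-treated cultures.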

[7] = NCI Yeast Anticancer Drug Screen. Data for the sgs1 mgt1 strain (AID 161);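 also: 0% = growth of cultures given vehicle only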; details: S. cerevisiae sgs1 mgt1 strain, hits give high values
In short: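 Test agents were incubated with a DNA-repair-mutant yeast strain. Growth was then read and compared against vehicle-treated controls.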

[8] = NCI Yeast Anticancer Drug Screen. Data for the CLN2oe strain (AID 163);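 also: 0% = growth of vehicle-only control cultures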; details: S. cerevisiae CLN2oe strain, hits give high values
In short: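 Read-out: yeast growth inhibition, expressed relative to vehicle-only controls. The strain bears an engineered cell-cycle alteration.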

[9] = NCI Yeast Anticancer Drug Screen. Data for the cln2 rad14 strain (AID 165);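 also: 0% = growth equal to vehicle treated cultures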; details: S. cerevisiae cln2 rad14 strain, hits give high values
In short: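 cln2 rad14 yeast strain; compound exposure; growth inhibition read vs vehicle controls.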

[10] = NCI Yeast Anticancer Drug Screen. Data for the bub3 strain (AID 167); details: S. cerevisiae bub3 mutant strain, hits give high values
In short: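 Growth of a checkpoint-deficient yeast mutant is measured after compound exposure. Values represent inhibition relative to vehicle.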

[11] = NCI Yeast Anticancer Drug Screen. Data for the wt2 strain (AID 169);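 also: 0% = growth of vehicle-treated yeast cultures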; details: S. cerevisiae wt2 strain growth inhibition, hits give high values
In short: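 Read-out: growth inhibition versus vehicle-treated control cultures after compound exposure of the yeast strain.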

[12] = NCI Yeast Anticancer Drug Screen. Data for the mlh1 rad18 strain (AID 175); details: S. cerevisiae mlh1 rad18 strain growth inhibition, hits give high values
In short: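 Yeast w/ defined DNA-repair lesions; compound exposure; growth vs vehicle controls → % inhibition.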

[13] = NCI Yeast Anticancer Drug Screen. Data for the rad18 strain (AID 177); details: S. cerevisiae rad18 mutant growth inhibition, hits give high values
In short: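 Readout: growth inhibition vs vehicle controls. Cells: genetically altered yeast strain, DNA repair defect.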

[14] = NCI Yeast Anticancer Drug Screen. Data for the mlh1 strain (AID 171);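 also: 0% = growth of vehicle-treated control cultures of the same strain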; details: S. cerevisiae mlh1 strain growth inhibition, hits give high values
In short: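 Read-out: growth inhibition versus vehicle controls. Strain: engineered yeast with a defined DNA repair or cell cycle defect, compound-treated.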

[15] = at 5.0 µM (retest, dose inferred, filed as 0.5)
[16] = at 50.0 µM (retest, dose inferred, filed as 5.0)

Measured: growth inhibition

CCCCCCCCN1C(=O)c2ccccc2C1=O
inactive: [1]; at 1.2 µM 0% | [1]; at 3.7 µM 0% | [1]; at 11.0 µM 5% | [1]; at 33.0 µM 10% | [1]; at 100.0 µM 6% | [2]; at 1.2 µM -2% | [2]; at 3.7 µM -1% | [2]; at 11.0 µM -1% | [2]; at 33.0 µM -4% | [2]; at 100.0 µM -6% | [3]; at 1.2 µM 2% | [3]; at 3.7 µM 9% | [3]; at 11.0 µM 14% | [3]; at 33.0 µM 18% | [3]; at 100.0 µM 42% | [4]; at 1.2 µM 0% | [4]; at 3.7 µM 3% | [4]; [15] 20% | [4]; at 11.0 µM 6% | [4]; at 33.0 µM 10% | [4]; [16] 15% | [4]; at 50.0 µM 39.5% | [4]; at 100.0 µM -2% | [5]; at 1.2 µM -3% | [5]; at 3.7 µM -4% | [5]; [15] -7% | [5]; at 11.0 µM -5% | [5]; at 33.0 µM -4% | [5]; [16] 13% | [5]; at 50.0 µM 50% | [5]; at 100.0 µM 0% | [6]; at 1.2 µM -2% | [6]; at 3.7 µM 0% | [6]; at 11.0 µM 6% | [6]; at 33.0 µM 14% | [6]; at 100.0 µM 18% | [7]; [15] 1% | [7]; [16] 36% | [8]; at 1.2 µM -2% | [8]; at 3.7 µM 0% | [8]; at 11.0 µM -1% | [8]; at 33.0 µM -2% | [8]; at 100.0 µM -1% | [9]; [15] -15% | [9]; [16] -7% | [9]; at 50.0 µM -91.1% | [10]; at 1.2 µM 2% | [10]; at 3.7 µM 4% | [10]; [15] 8% | [10]; at 11.0 µM 21% | [10]; at 33.0 µM 39% | [10]; [16] 40% | [10]; at 100.0 µM 50% | [11]; at 1.2 µM -2% | [11]; at 3.7 µM -3% | [11]; at 11.0 µM -4% | [11]; at 33.0 µM -5% | [11]; at 100.0 µM -4% | [12]; [15] -2% | [12]; [16] 62% | [13]; at 1.2 µM -2% | [13]; at 3.7 µM -3% | [13]; at 11.0 µM -2% | [13]; at 33.0 µM 4% | [13]; at 100.0 µM 14%
active: [7]; at 50.0 µM 78.7% | [10]; at 50.0 µM 89.5% | [12]; at 50.0 µM 91%

CCOP1(=O)C=C(Sc2ccc([N+](=O)[O-])cc2[N+](=O)[O-])C(C)(C)O1 (stereo unspecified)
inactive: [1]; at 1.2 µM 2% | [1]; at 3.7 µM 6% | [1]; at 11.0 µM 16% | [1]; at 33.0 µM 39% | [2]; at 1.2 µM 2% | [2]; at 3.7 µM 2% | [2]; at 11.0 µM 6% | [2]; at 33.0 µM 4% | [2]; at 100.0 µM 31% | [3]; at 1.2 µM -4% | [3]; at 3.7 µM -3% | [3]; at 11.0 µM -2% | [3]; at 33.0 µM 13% | [3]; at 100.0 µM 53% | [4]; at 1.2 µM 2% | [4]; at 3.7 µM 9% | [4]; [15] 28% | [4]; at 11.0 µM 16% | [4]; at 33.0 µM 37% | [4]; [16] 40% | [4]; at 50.0 µM 51.4% | [5]; at 1.2 µM 7% | [5]; at 3.7 µM 12% | [5]; [15] 27% | [5]; at 11.0 µM 18% | [5]; at 33.0 µM 41% | [5]; [16] 41% | [5]; at 50.0 µM 8.65% | [6]; at 1.2 µM 1% | [6]; at 3.7 µM 3% | [6]; at 11.0 µM 9% | [6]; at 33.0 µM 20% | [6]; at 100.0 µM 43% | [7]; [15] 23% | [7]; [16] 38% | [7]; at 50.0 µM 33% | [8]; at 1.2 µM 3% | [8]; at 3.7 µM 0% | [8]; at 11.0 µM 1% | [8]; at 33.0 µM 11% | [8]; at 100.0 µM 37% | [9]; [15] 7% | [9]; [16] 44% | [9]; at 50.0 µM 26.1% | [10]; at 1.2 µM 5% | [10]; at 3.7 µM 7% | [10]; [15] 11% | [10]; at 11.0 µM 16% | [10]; at 33.0 µM 40% | [10]; [16] 31% | [10]; at 50.0 µM 1.9% | [11]; at 1.2 µM 4% | [11]; at 3.7 µM 8% | [11]; at 11.0 µM 12% | [11]; at 33.0 µM 25% | [14]; at 1.2 µM 3% | [14]; at 3.7 µM 7% | [14]; at 11.0 µM 14% | [14]; at 33.0 µM 31% | [12]; [15] 25% | [12]; [16] 60% | [12]; at 50.0 µM 42.2% | [13]; at 1.2 µM 0% | [13]; at 3.7 µM 9% | [13]; at 11.0 µM 28% | [13]; at 33.0 µM 66%
active: [1]; at 100.0 µM 84% | [4]; at 100.0 µM 83% | [5]; at 100.0 µM 87% | [10]; at 100.0 µM 92% | [11]; at 100.0 µM 72% | [14]; at 100.0 µM 83% | [13]; at 100.0 µM 92%
